This note sets out measurements from PMC7862700, “An all-to-all approach to the identification of sequence-specific readers for epigenetic DNA modifications on cytosine”.

What all share (assay): DAPPL (digital affinity profiling via proximity ligation, sequencing); 10 mM Tris-HCl pH 7.5, 50 mM NaCl, 1 mM DTT, 4% glycerol, room temperature, 30 min; GST-TFs on glutathione beads, 16-mer random dsDNA library, 0.1% formaldehyde crosslink after washing; high values mean tight binding
Assay [1] concerns the target T1, FEV (Homo sapiens, UniProt Q99581 1-238).
T1 sequence: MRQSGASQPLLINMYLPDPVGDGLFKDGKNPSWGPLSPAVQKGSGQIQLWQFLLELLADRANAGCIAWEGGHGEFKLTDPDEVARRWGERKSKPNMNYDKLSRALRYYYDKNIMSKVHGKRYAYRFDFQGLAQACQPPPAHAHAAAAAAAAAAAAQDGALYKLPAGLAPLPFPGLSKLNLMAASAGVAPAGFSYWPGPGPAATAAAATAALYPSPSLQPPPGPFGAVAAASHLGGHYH
Particulars: protein: recombinant; tags: N-terminal GST; dsDNA, one strand shown. In short, it runs like this: (§1)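 Each value of binding signal is a hexamer's read frequency for a factor divided by the same hexamer's frequency in the tag-only sample. Barcoded, bead-captured GST fusions of human transcription factors made in yeast were pooled with that sample and incubated with 200 nmole of a random double-stranded 16-mer DNA library in Tris/NaCl/DTT/glycerol buffer at room temperature for 30 min. Washing, 0.1% formaldehyde crosslinking, proximity ligation, PCR and Illumina NextSeq500 sequencing followed.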

For assay [2], the target named is ETV5 (Homo sapiens, UniProt P41161 1-510). Particulars: protein: recombinant; tags: N-terminal GST; dsDNA, one strand shown. In short, it runs like this: as §1
Assay [3] addresses HSF1 (Homo sapiens, UniProt Q00613 1-529). Particulars: protein: recombinant; tags: N-terminal GST; chain copies: 3; dsDNA, one strand shown. In short, it runs like this:
as §1

Assay [4] addresses T2, SPIC (Homo sapiens, UniProt Q8N5J4 1-248).
T2 sequence: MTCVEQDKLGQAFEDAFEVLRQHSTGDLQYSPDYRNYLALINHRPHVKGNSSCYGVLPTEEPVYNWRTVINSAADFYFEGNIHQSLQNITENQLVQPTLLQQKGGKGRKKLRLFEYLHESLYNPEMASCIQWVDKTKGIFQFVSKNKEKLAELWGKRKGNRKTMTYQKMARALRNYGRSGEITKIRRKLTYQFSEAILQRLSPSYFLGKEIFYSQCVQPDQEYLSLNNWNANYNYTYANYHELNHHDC
Particulars: protein: recombinant; tags: N-terminal GST; dsDNA, one strand shown. In short, it runs like this:
as §1

For assay [5], the target named is ELF4 (Homo sapiens, UniProt Q99607 1-663). Particulars: protein: recombinant; tags: N-terminal GST; dsDNA, one strand shown. In short, it runs like this: as §1
Assay [6] addresses T3, ELK4 (Homo sapiens, UniProt P28324-2 1-405).
T3 sequence: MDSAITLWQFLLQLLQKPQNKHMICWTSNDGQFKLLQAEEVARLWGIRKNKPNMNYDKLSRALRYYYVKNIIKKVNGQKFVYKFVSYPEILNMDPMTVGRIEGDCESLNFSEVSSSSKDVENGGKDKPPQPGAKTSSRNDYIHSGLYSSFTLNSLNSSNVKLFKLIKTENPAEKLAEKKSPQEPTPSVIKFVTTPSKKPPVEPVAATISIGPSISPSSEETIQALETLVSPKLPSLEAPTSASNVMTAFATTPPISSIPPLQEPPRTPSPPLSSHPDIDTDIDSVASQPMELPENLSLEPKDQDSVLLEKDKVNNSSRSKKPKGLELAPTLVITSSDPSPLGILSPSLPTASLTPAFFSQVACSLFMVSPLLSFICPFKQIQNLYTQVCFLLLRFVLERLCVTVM
Particulars: protein: recombinant; tags: N-terminal GST; dsDNA, one strand shown. Summed up: as §1

Assay [7] has as its target T4, ETV2 (Homo sapiens, UniProt O00321 1-342).
T4 sequence: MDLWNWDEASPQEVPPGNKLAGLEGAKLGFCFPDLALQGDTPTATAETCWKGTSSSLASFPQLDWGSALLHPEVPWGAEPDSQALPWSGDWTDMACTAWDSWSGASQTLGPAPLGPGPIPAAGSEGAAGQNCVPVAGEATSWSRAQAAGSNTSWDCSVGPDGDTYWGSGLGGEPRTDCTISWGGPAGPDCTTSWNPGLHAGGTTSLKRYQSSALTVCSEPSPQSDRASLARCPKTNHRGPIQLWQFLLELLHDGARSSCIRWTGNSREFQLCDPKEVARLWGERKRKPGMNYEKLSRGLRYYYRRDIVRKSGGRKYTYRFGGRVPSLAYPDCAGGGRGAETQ
Particulars: protein: recombinant; tags: N-terminal GST; dsDNA, one strand shown. In short, it runs like this:
as §1

Assay [8] deals with T5, ELF3 (Homo sapiens, UniProt P78545 1-371).
T5 sequence: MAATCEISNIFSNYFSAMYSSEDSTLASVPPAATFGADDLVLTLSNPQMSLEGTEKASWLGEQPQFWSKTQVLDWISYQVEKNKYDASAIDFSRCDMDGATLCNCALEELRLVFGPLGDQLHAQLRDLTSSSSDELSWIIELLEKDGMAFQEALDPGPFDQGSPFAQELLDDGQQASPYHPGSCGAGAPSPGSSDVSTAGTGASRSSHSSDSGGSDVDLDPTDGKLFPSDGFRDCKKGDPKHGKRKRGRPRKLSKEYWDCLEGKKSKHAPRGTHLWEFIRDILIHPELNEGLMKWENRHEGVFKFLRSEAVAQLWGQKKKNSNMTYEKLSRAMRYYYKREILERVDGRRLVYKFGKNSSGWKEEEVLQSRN
Particulars: protein: recombinant; tags: N-terminal GST; dsDNA, one strand shown. Summed up: as §1

For assay [9], the target named is CRX (Homo sapiens, UniProt O43186 1-299). Particulars: protein: recombinant; tags: N-terminal GST; dsDNA, one strand shown. In short, it runs like this:
as §1

In assay [10] the target is ETV1 (Homo sapiens, UniProt P50549 1-477). Particulars: protein: recombinant; tags: N-terminal GST; dsDNA, one strand shown. In short, it runs like this: as §1
The target in assay [11] is T6, ERF (Homo sapiens, UniProt P50548 1-548).
T6 sequence: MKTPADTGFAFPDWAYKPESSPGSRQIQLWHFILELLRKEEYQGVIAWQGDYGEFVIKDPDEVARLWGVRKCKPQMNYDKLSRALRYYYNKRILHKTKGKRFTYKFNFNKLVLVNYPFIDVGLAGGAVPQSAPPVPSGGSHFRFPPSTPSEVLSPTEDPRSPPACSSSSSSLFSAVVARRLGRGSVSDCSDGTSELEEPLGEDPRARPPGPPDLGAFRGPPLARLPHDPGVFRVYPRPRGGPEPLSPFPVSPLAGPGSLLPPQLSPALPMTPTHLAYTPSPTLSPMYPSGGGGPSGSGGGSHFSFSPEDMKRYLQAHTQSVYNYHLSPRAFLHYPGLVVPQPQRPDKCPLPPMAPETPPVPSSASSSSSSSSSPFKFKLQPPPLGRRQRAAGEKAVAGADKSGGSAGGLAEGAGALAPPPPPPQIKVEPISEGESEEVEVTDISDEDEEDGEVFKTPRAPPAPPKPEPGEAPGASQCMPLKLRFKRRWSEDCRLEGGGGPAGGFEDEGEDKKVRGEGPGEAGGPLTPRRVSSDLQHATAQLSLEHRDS
Particulars: protein: recombinant; tags: N-terminal GST; dsDNA, one strand shown. In short, it runs like this:
as §1

Assay [12] addresses T7, ETV3L (Homo sapiens, UniProt Q6ZN32 1-361).
T7 sequence: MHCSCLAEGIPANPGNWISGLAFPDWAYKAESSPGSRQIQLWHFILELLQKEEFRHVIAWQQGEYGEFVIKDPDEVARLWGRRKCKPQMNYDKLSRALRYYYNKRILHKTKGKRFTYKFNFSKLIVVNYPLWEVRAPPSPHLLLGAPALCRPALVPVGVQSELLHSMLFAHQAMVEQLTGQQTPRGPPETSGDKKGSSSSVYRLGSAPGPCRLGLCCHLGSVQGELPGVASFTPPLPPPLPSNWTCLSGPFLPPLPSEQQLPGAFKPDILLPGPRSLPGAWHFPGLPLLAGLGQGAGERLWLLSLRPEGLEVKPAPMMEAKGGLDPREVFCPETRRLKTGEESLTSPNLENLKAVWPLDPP
Particulars: protein: recombinant; tags: N-terminal GST; dsDNA, one strand shown. In short, it runs like this: as §1

Assay [13] has as its target T8, ETS2 (Homo sapiens, UniProt P15036 1-469).
T8 sequence: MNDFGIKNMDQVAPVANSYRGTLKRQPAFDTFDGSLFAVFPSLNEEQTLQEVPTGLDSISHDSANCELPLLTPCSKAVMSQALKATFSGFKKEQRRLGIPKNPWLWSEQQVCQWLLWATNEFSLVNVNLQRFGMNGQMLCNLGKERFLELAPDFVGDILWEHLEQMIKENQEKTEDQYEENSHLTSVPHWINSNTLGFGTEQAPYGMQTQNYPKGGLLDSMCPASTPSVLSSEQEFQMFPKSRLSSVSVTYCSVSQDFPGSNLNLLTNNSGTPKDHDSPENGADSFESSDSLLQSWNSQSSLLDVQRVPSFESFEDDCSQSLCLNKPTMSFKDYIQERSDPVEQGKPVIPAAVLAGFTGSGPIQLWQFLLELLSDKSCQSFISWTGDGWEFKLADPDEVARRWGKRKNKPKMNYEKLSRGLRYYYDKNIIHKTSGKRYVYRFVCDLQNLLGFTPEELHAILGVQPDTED
Particulars: protein: recombinant; tags: N-terminal GST; dsDNA, one strand shown. Summed up: as §1

The target in assay [14] is T9, SPDEF (Homo sapiens, UniProt O95238 1-335).
T9 sequence: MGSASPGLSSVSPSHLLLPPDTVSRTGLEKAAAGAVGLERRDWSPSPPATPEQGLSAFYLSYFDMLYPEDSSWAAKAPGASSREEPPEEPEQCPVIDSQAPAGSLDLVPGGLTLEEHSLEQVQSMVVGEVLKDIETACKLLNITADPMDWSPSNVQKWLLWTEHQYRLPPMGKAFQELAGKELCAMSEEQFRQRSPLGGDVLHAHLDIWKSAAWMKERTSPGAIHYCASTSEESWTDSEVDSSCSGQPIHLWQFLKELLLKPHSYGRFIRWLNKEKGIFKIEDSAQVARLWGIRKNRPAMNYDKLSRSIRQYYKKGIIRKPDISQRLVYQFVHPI
Particulars: protein: recombinant; tags: N-terminal GST; dsDNA, one strand shown. In short, it runs like this:
as §1

For assay [15], the target named is T10, ETV7 (Homo sapiens, UniProt Q9Y603 1-341).
T10 sequence: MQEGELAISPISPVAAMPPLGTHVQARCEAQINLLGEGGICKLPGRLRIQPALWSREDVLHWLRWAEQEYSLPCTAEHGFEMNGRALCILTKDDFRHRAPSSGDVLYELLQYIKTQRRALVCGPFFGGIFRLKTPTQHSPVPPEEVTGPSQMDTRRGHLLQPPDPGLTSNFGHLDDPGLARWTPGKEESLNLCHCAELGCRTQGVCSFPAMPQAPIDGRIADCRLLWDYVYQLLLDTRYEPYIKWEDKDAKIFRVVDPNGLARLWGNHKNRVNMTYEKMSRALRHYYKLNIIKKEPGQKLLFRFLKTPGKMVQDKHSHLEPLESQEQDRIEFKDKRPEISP
Particulars: protein: recombinant; tags: N-terminal GST; dsDNA, one strand shown. In short, it runs like this:
as §1

Assay [16] concerns the target T11, ELF5 (Homo sapiens, UniProt Q9UKW6-2 1-255).
T11 sequence: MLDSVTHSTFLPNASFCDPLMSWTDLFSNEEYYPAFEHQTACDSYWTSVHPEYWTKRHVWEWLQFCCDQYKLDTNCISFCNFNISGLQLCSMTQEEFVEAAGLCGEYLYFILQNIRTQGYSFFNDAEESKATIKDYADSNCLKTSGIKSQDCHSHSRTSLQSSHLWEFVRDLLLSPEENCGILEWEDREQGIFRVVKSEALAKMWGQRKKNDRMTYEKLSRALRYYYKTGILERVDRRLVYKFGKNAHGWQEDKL
Particulars: protein: recombinant; tags: N-terminal GST; dsDNA, one strand shown. In short, it runs like this: as §1

The target in assay [17] is T12, ETV3 (Homo sapiens, UniProt P41162-2 1-143).
T12 sequence: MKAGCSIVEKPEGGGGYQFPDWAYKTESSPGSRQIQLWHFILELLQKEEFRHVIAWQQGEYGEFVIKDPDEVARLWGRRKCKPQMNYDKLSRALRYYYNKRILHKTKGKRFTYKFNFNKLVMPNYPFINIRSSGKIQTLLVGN
Particulars: protein: recombinant; tags: N-terminal GST; dsDNA, one strand shown. In short, it runs like this: as §1

Assay [18] deals with ETV6 (Homo sapiens, UniProt P41212 1-452). Particulars: protein: recombinant; tags: N-terminal GST; dsDNA, one strand shown. Summed up: as §1
ETV6, sequence (P41212 whole entry): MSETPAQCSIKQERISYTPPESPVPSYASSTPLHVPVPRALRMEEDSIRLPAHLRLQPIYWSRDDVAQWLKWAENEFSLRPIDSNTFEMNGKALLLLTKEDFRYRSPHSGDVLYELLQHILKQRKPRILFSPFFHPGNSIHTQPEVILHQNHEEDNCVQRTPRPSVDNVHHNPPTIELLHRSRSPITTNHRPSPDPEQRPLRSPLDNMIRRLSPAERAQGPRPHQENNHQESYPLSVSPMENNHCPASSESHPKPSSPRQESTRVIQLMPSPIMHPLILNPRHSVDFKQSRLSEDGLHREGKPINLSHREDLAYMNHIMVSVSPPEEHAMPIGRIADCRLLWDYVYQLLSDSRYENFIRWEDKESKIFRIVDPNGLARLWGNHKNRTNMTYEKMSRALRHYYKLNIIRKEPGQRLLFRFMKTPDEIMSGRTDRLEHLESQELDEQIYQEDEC

ETV1, sequence (P50549 whole entry): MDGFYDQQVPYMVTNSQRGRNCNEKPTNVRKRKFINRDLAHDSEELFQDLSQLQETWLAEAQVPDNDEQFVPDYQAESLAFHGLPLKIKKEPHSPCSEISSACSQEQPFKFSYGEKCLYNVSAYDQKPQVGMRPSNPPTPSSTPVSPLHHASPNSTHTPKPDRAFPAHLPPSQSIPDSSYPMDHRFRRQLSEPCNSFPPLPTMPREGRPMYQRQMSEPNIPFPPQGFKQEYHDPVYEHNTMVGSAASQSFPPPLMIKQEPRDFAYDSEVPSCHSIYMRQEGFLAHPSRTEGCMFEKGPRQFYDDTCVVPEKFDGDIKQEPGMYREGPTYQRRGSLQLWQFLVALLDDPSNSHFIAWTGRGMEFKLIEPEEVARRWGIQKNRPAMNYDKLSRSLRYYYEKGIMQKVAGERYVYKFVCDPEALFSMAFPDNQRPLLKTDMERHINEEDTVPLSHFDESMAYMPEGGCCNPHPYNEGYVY
ELF4, sequence (Q99607 whole entry): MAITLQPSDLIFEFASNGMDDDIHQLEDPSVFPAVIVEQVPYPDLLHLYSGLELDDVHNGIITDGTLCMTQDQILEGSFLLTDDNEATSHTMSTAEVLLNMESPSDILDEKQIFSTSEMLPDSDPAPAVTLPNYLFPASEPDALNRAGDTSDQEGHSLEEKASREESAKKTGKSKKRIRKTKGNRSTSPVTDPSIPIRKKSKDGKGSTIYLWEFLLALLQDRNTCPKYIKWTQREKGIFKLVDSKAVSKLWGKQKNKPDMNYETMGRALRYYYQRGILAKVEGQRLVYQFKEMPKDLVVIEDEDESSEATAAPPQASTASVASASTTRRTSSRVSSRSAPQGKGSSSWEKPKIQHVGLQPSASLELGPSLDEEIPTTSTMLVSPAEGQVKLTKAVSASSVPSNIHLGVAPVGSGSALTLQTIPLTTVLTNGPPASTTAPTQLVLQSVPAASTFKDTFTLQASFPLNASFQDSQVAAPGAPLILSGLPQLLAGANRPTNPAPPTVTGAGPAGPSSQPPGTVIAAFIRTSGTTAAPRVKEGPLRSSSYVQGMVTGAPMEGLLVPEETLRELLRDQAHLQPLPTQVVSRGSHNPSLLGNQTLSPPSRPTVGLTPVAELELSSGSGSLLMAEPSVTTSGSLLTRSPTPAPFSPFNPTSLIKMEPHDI
HSF1, sequence (Q00613 whole entry): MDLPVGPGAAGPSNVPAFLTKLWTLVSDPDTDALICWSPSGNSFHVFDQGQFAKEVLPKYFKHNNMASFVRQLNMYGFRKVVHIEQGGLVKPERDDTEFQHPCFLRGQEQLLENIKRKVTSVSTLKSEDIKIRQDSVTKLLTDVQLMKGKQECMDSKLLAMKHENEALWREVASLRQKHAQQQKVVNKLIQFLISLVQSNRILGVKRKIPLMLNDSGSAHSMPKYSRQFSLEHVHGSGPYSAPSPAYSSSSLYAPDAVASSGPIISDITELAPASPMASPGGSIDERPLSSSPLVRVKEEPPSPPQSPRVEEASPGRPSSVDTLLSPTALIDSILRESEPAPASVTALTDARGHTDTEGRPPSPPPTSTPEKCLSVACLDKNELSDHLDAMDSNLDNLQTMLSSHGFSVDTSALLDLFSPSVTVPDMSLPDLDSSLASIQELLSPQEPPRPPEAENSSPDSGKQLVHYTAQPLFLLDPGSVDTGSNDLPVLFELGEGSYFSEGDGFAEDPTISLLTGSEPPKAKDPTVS
CRX, sequence (O43186 whole entry): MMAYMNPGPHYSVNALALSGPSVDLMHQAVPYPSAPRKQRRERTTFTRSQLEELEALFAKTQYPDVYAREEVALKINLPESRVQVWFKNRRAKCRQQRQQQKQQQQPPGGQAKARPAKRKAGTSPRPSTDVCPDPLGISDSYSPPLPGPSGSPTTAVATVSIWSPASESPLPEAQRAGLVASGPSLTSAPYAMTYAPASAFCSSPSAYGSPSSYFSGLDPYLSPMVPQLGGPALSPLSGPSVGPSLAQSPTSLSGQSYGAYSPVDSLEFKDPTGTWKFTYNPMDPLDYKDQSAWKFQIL
ETV5, sequence (P41161 whole entry): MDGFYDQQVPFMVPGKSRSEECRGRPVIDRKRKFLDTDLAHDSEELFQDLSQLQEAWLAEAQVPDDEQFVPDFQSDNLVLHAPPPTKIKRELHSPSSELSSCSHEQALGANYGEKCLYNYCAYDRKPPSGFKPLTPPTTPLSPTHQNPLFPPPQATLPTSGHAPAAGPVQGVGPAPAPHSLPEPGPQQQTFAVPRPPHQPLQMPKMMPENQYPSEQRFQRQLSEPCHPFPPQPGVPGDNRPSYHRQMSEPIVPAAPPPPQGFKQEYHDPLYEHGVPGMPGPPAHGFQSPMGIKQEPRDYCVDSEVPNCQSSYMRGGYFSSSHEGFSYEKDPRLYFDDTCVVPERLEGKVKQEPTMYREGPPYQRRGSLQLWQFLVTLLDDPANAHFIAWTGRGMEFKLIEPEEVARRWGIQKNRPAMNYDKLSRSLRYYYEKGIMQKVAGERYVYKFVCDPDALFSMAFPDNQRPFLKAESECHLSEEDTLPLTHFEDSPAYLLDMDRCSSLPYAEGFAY

Take CTCCAC: the binding signal in assay [1] is 1.42 fold enrichment (6-mer frequency, TF over GST control); in assay [2], 1.42 fold enrichment (6-mer frequency, TF over GST control); in assay [3] it was 1.26 fold enrichment (6-mer frequency, TF over GST control); in assay [4], 1.17 fold enrichment (6-mer frequency, TF over GST control); in assay [5], 1.4 fold enrichment (6-mer frequency, TF over GST control); in assay [6] it was 1.46 fold enrichment (6-mer frequency, TF over GST control). Also, the binding signal in assay [7] was 1.3 fold enrichment (6-mer frequency, TF over GST control); in [8], 1.27 fold enrichment (6-mer frequency, TF over GST control); in assay [9], 1.17 fold enrichment (6-mer frequency, TF over GST control); in assay [10], 1.25 fold enrichment (6-mer frequency, TF over GST control); in assay [11], 1.31 fold enrichment (6-mer frequency, TF over GST control); in assay [12], 1.45 fold enrichment (6-mer frequency, TF over GST control). For the same sequence, the binding signal is 1.43 fold enrichment (6-mer frequency, TF over GST control) in [13]; 1.27 fold enrichment (6-mer frequency, TF over GST control) in [14]; 1.39 fold enrichment (6-mer frequency, TF over GST control) in assay [15]; 1.35 fold enrichment (6-mer frequency, TF over GST control) in assay [16]; 1.3 fold enrichment (6-mer frequency, TF over GST control) in assay [17]; 1.26 fold enrichment (6-mer frequency, TF over GST control) in assay [18].
